This passage reports viability index results from the supplement of paper PMC4723716.

The full ranking holds about 3,600 compounds; the median of “viability index relative to DMSO control” is about 0.81, and the lowest 2% start at about 0.13. The full list was thinned out, with the lowest values kept by preference.
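Further: Saponin-lysis sexual stage assay in serum-free medium: MitoTracker Red CMXRos staining plus saponin, high-content imaging, particle count per well divided by plate mean of DMSO wells.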

This experiment concerns Plasmodium falciparum NF54 stage V gametocytes. Description: viability index relative to DMSO control (fraction); higher = less gametocyte killing. Conditions: 1.25 µM, incubation time: 72 h.
The molecule `CN(C)c1ccc(C=C2SC(=Nc3ccc(O)cc3)NC2=O)cc1` gave a viability index of 0.727.

For `Cc1c(Cl)cccc1NC(=O)CCC(=O)NNC(=O)c1ccccc1`, the viability index worked out at 0.9.

On to `CC(=O)N(C1=C(N(C)C)C(=O)c2ccccc2C1=O)c1ccc(Cl)cc1`, for which the viability index stood at 0.208.

As for `Cc1cc2nc(NC(=N)N)nc(C)c2cc1C`, the viability index came to 0.718.

With `Cc1cccc(-c2nc3cc(NC(=O)c4ccc([N+](=O)[O-])o4)ccc3o2)c1`, the viability index was 0.0679.

As for `CN1CCC(CCNCc2ccc(OCC(O)CN(C)Cc3ccccc3)cc2)CC1` (stereo unspecified), the viability index worked out at 0.856.

Turning to `CCOc1ccccc1NC(=O)Cn1c(=O)n(Cc2ccccc2)c(=O)c2c(C)c(C(=O)N(C)C)sc21`, the viability index is 0.83.

`COc1cc(Cl)c(C)cc1NC(=O)C1c2ccccc2C(=O)N(CC(C)C)C1c1cccs1` (stereo unspecified) displayed a viability index of 0.398.

`N#Cc1cc2nc3c(nc2cc1C#N)-c1ccccc1C3=O` displayed a viability index of 0.0308.

As for `CC(=O)N(Cc1ccc(F)cc1)C1=C(NCCc2ccccc2)C(=O)c2ccccc2C1=O`, the viability index stood at 0.0184.

On to `O=C(Cc1ccc(Cl)cc1)NNS(=O)(=O)c1ccc([N+](=O)[O-])cc1`, for which the viability index came out at 0.939.

The molecule `CN(C)CCCNc1c2ccccc2nc2ccccc12` had a viability index of 0.0224.

Take `CCOC(=O)c1c(Cl)nnc(-c2ccccc2)c1-c1ccccc1`: the viability index came to 0.

In the case of `CCOC(=O)C1=C(C)NC2=C(C(=O)CC(c3ccc(OC)c(OC)c3)C2)C1c1ccccc1OC` (stereo unspecified), the viability index stood at 0.68.

With `O=C(Nc1ccc2oc(-c3ccc(I)cc3)nc2c1)c1ccc([N+](=O)[O-])o1`, the viability index came to 0.0302.

As to `CCOC(=O)c1c(NC(=O)Cc2ccc([N+](=O)[O-])cc2)sc2c1CCCC2`, the viability index worked out at 1.02.

With `c1ccc(CNc2nc(-c3ccccn3)nnc2-c2ccccc2)cc1`, the viability index stood at 0.374.

`O=C(Nc1ccc(-c2nc3ccccc3[nH]2)cc1)c1ccc(-c2cccc([N+](=O)[O-])c2)o1` displayed a viability index of 0.751.

`CCOC(=O)c1c(-c2ccccc2)oc2c1C(=O)c1ccccc1C2=O` had a viability index of 0.461.

On to `CCN(CC)Cc1cc(Nc2ccnc3cc(Cl)ccc23)ccc1O`, for which the viability index is 0.873.

For `Cc1ccccc1N1C(=O)C2C3c4ccccc4C(C(=O)O)(c4ccccc43)C2C1=O` (stereo unspecified), the viability index is 0.616.

`Cc1oc2c(c1C(=O)NCCCn1ccnc1)C(=O)c1ccccc1C2=O` returned a viability index of 0.0826.

For the molecule `Cc1ccc(C=Cc2ccc3ccccc3[n+]2C)cc1`, the viability index came to 0.754.

With `CC(=O)N(C1=C(N2CCCC2)C(=O)c2ccccc2C1=O)c1ccc(F)cc1`, the viability index was 1.

For the molecule `C(=NNc1nc2ccccc2[nH]1)c1c[nH]c2ccccc12`, the viability index stood at 0.558.

On to `S=C(NN=Cc1ccccn1)NC1CC2CC1C1C=CCC21` (stereo unspecified), for which the viability index stood at 0.397.

Molecule `CC(=O)N(C1=C(N2CCCC2)C(=O)c2ccccc2C1=O)c1ccc(F)c(F)c1` came in with a viability index of 0.743.

In turn, `CC(C)CN1C(=O)c2ccccc2C(C(=O)Nc2cccc(Cl)c2)C1c1cccs1` (stereo unspecified) showed a viability index of 0.209.

With `Cc1ccc(-c2cc3c(nn2)-c2ccccc2C3=O)cc1`, the viability index turned out to be 0.65.

For the molecule `O=C(CCCCCN1C(=O)c2cccc3cccc(c23)C1=O)NO`, the viability index came out at 0.853.

On to `COC(OC)C(C)=NNC(N)=S`, for which the viability index was determined as 0.112.

The molecule `N#CC(=CC=Cc1ccc([N+](=O)[O-])o1)c1nc2ccccc2[nH]1` came in with a viability index of 0.0143.

With `CCOC(=O)c1ccc2nc3c(nc2c1)C(=O)c1ccccc1C3=O`, the viability index stood at 0.359.

The molecule `COc1ccc2nc(Nc3nc(-c4ccccn4)cs3)sc2c1` gave a viability index of 0.331.

On to `Cc1ccc(-c2nc3cc(NC(=O)c4ccc(Cl)cc4Cl)ccc3o2)cc1`, for which the viability index was found to be 1.32.

`CCOC(=O)c1nnn(-c2nonc2N)c1-c1ccc(Br)cc1` displayed a viability index of 0.676.

`C[n+]1ccccc1C=Cc1cc(Br)ccc1O` yielded a viability index of 0.819.

`CC(=O)N(C1=C(N2CCCC2)C(=O)c2ccccc2C1=O)c1cccc(F)c1` came in with a viability index of 1.

The molecule `CCC(=O)NC(c1ccccc1Cl)c1cc(Cl)c2cccnc2c1O` (stereo unspecified) yielded a viability index of 0.86.

`COc1ccc2[nH]c(SCC(=O)Nc3cccc(NC(=O)CSc4nc5cc(OC)ccc5[nH]4)n3)nc2c1` displayed a viability index of 0.353.

In turn, `Cc1cc(N2CCCCC2)nc2ccc(NC(=O)c3cccc([N+](=O)[O-])c3)cc12` registered a viability index of 0.787.

`Cc1cc(I)ccc1N1C(=O)C2C3c4ccccc4C(CO)(c4ccccc43)C2C1=O` (stereo unspecified) showed a viability index of 1.06.

Molecule `Cc1cc(N2CCN(C)CC2)nc2ccc(NC(=O)c3ccc(Br)o3)cc12` gave a viability index of 0.924.

Take `O=C(CN1CCN(C(=O)c2ccccc2)CC1)Nc1ccc(-c2nc3cc(NC(=O)CN4CCN(C(=O)c5ccccc5)CC4)ccc3o2)cc1`: the viability index is 0.951.

With `Cc1cccc(CCNc2cc(C)nc3ncnn23)c1`, the viability index amounted to 0.982.

Molecule `Cc1nonc1C(=O)NN=Cc1ccc([N+](=O)[O-])o1` returned a viability index of 0.871.

Molecule `CC(C)CN1C(=O)c2ccccc2C(C(=O)Nc2ccc(C(C)C)cc2)C1c1cccs1` (stereo unspecified) showed a viability index of 0.281.

Consider `Cc1ccc(Nc2nc(-c3ccccn3)cs2)cc1`, for which the viability index amounted to 0.127.

Molecule `CCCN(CCC)CC(O)COc1ccccc1C(=O)Nc1ccccc1` (stereo unspecified) displayed a viability index of 0.65.

Molecule `Cc1cc([N+](=O)[O-])ccc1-c1ccc(C(=O)Nc2ccc(-c3nc4ccccc4[nH]3)cc2)o1` registered a viability index of 0.622.

With `O=C(Nc1ccc2oc(-c3cccc4ccccc34)nc2c1)c1ccc([N+](=O)[O-])o1`, the viability index was 0.0679.

`COc1ccc2sc(Nc3nc(-c4ccccn4)cs3)nc2c1` showed a viability index of 0.876.

For the molecule `S=P(OCC1C(COP(=S)(c2ccccc2)c2ccccc2)C1(Cl)Cl)(c1ccccc1)c1ccccc1` (stereo unspecified), the viability index was determined as 0.562.

For the molecule `COc1ccc(-c2cnnc(NN=Cc3ccc([N+](=O)[O-])o3)n2)cc1`, the viability index stood at 0.0154.

In turn, `CC(=O)N(C1=C(N2CCOCC2)C(=O)c2ccccc2C1=O)c1cccc(Cl)c1` had a viability index of 0.0385.

In the case of `COc1cc2nc(Nc3ccc(F)cc3)nc(N)c2cc1OC`, the viability index was 0.787.

The molecule `COc1ccc(C(OCCS(=O)(=O)CCO)(c2ccccc2)c2ccc(OC)cc2)cc1` returned a viability index of 0.0248.

With `CCOC(=O)c1sc(Nc2c(Cl)cc(S(N)(=O)=O)cc2Cl)nc1C`, the viability index is 0.886.

In turn, `Cc1cc(NCCCN(C)C)c2ccccc2n1` came in with a viability index of 0.888.

Consider `CC(=O)N(C1=C(N2CCCCC2)C(=O)c2ccccc2C1=O)c1ccc(F)cc1`, for which the viability index came to 0.721.

Consider `Oc1ccc2ccccc2c1CNc1nc2ccccc2[nH]1`, for which the viability index came to 0.865.

As to `CCOc1ccc2nc(C)cc(Nc3ccc(C)c(Cl)c3)c2c1`, the viability index was found to be 0.852.

Take `O=C(O)CCNc1ccccc1[N+](=O)[O-]`: the viability index stood at 0.971.

For the molecule `CC(=O)N(C1=C(N(C)C)C(=O)c2ccccc2C1=O)c1cccc(Cl)c1`, the viability index was determined as 0.

`CC(NC(=O)C(=O)N1CCCCC1)C(c1cccs1)N1CCOCC1` (stereo unspecified) gave a viability index of 0.787.

In turn, `CC(=O)N(C1=C(N2CCCCC2)C(=O)c2ccccc2C1=O)c1ccc(F)c(F)c1` displayed a viability index of 0.837.

The molecule `CCOc1ccc2nc3cc(NCc4ccco4)ccc3c(N)c2c1` registered a viability index of 0.775.

In turn, `O=[N+]([O-])c1cc(C(F)(F)F)cc([N+](=O)[O-])c1Sc1cccc2cccnc12` displayed a viability index of 0.0789.

Molecule `COc1cc(OC)c(NC(=O)C2c3ccccc3C(=O)N(C)C2c2cccs2)cc1Cl` (stereo unspecified) gave a viability index of 0.546.

Molecule `CC(Cc1ccsc1)Nc1nc2nonc2nc1N(C)C` (stereo unspecified) registered a viability index of 0.853.

On to `O=[N+]([O-])c1cccc(Cl)c1N1CCN(S(=O)(=O)Cc2ccccc2)CC1`, for which the viability index was 1.

For `CCOC(=O)C1=C(C)NC2=C(C(=O)CC(c3ccc(Cl)cc3)C2)C1c1ccc(Br)cc1` (stereo unspecified), the viability index came out at 0.725.

`Cc1oc2c(c1C(=O)N1CCN(C)CC1)C(=O)c1ccccc1C2=O` came in with a viability index of 0.43.

On to `O=C(O)c1ccc(S(=O)(=O)c2ccc3c(c2)C(=O)N(c2ccc(Sc4ccc([N+](=O)[O-])cc4)cc2)C3=O)cc1`, for which the viability index turned out to be 0.887.

`COc1ccc(-c2c[n+](CC(=O)c3cccc(OC)c3)c3n2CCC3)cc1` gave a viability index of 0.74.

With `COC(=O)c1c(NC(=O)c2ccc(S(=O)(=O)N3CCOCC3)cc2)sc2c1CCN(C(C)=O)C2`, the viability index was 0.76.

`CC(C)=CCCC(C)=CCCC(C)NCCN1CCNCC1` (stereo unspecified) came in with a viability index of 0.135.

`Cc1cc(N2CCC(C)CC2)nc(-n2nc(C)cc2C)n1` came in with a viability index of 0.

Molecule `O=C(Nc1ccc(-n2cnnn2)cc1)C1CCN(Cc2cc3ccccc3o2)CC1` displayed a viability index of 0.942.

Consider `CC(=O)N(C1=C(N2CCOCC2)C(=O)c2ccccc2C1=O)c1ccc(Br)cc1`, for which the viability index was 0.408.

Molecule `CC(C=NNC(N)=S)=NNC(N)=S` registered a viability index of 0.131.

`CC(C)Nc1nc(-c2cccnc2)nc2ccccc12`: the viability index amounted to 1.12.

With `CCn1c(CSc2nc(C)cc(C)n2)nnc1SCC(N)=O`, the viability index turned out to be 1.13.

Molecule `CCN(CC)c1ccc(C=NNC(=O)c2ccc(Nc3nc(-c4ccccc4)cs3)cc2)c(O)c1` returned a viability index of 0.675.

With `O=C(Nc1ccc(-c2nc3ccc(NC(=O)c4ccc(Br)o4)cc3[nH]2)cc1)c1ccc(Br)o1`, the viability index came to 1.1.

Take `CC(=O)N(C1=C(N2CCCCC2)C(=O)c2ccccc2C1=O)c1cccc(F)c1`: the viability index turned out to be 0.833.

As to `O=S(=O)(NCCNc1ncnc2scc(-c3ccccc3)c12)c1ccc(Cl)c(Cl)c1`, the viability index amounted to 0.554.

In turn, `CCN(CC)S(=O)(=O)c1cc(C(=O)O)ccc1Cl` displayed a viability index of 0.971.

In turn, `CC(C)CN1C(=O)c2ccccc2C(C(=O)Nc2ccc(F)c(Cl)c2)C1c1cccs1` (stereo unspecified) had a viability index of 0.237.

`O=C(Nc1ccc(-c2nc3ccccc3[nH]2)cc1)c1cccc(C(=O)Nc2ccc(-c3nc4ccccc4[nH]3)cc2)n1` returned a viability index of 0.0331.

Regarding `CC(=O)N(C1=C(N2CCOCC2)C(=O)c2ccccc2C1=O)c1ccc(Cl)c(Cl)c1`, the viability index amounted to 0.351.

In the case of `CCOC(=O)C1CCN(C(=O)c2c(C)oc3c2C(=O)c2ccccc2C3=O)CC1`, the viability index worked out at 0.0992.

`CCSC(Cl)=C(NC(=O)c1ccccc1)[P+](c1ccccc1)(c1ccccc1)c1ccccc1` had a viability index of 0.0362.

Molecule `CCOc1cc([N+](=O)[O-])cc(C=Nc2cccc(NC(=O)c3ccco3)c2)c1O` showed a viability index of 0.989.

Molecule `CC(=O)N(C1=C(N(C)C)C(=O)c2ccccc2C1=O)c1cc(C)cc(C)c1` had a viability index of 0.0811.

Turning to `O=[N+]([O-])c1ccc(Nc2nc(NN=Cc3ccccc3I)nc(Nc3ccccc3)n2)cc1`, the viability index is 0.985.

`CC(=O)Nc1nc(C)c(-c2csc(Nc3ccc(C)cc3)n2)s1` came in with a viability index of 0.351.

As for `CC(=O)Nc1ccc(-c2nc3c4ccccc4c4ccc(I)cc4c3[nH]2)cc1`, the viability index amounted to 0.762.

`CCC(=O)NC(c1cccc([N+](=O)[O-])c1)c1ccc2cccnc2c1O` (stereo unspecified) showed a viability index of 1.12.

As to `COCCCNC(=O)C=Cc1ccc(C(C)C)cc1`, the viability index worked out at 0.976.

With `CC(=O)N(C1=C(N2CCN(C)CC2)C(=O)c2ccccc2C1=O)c1cc(C)cc(C)c1`, the viability index was found to be 0.521.

The molecule `O=[N+]([O-])c1cc(Br)c(Nc2ccccc2)c([N+](=O)[O-])c1` had a viability index of 0.0522.

As to `Oc1cccc(Nc2nc(NCc3ccco3)c3ccccc3n2)c1`, the viability index was found to be 0.595.

Molecule `CCOC(=O)c1ccc(N(C(=O)Cc2c[nH]c3ccccc23)C(C(=O)NC2CCCCC2)c2cccc(OC)c2OC)cc1` (stereo unspecified) returned a viability index of 0.849.

In turn, `COc1ccccc1NC(=O)C(=O)NCCc1ccc(OC)c(OC)c1` showed a viability index of 0.413.

The molecule `COc1ccc(NC(=O)NCc2cccn2Cc2ccc(F)cc2)cc1OC` showed a viability index of 0.952.
